Test results reported in PubChem BioAssay (EPA / NIEHS).
“And” between values parts separate entries of the source, which are not always exact repeats. Equal values may be shown once. Inconclusive results are not listed. A structure can be active in one record and inactive in another. The source made the active and inactive calls. The calls were made as follows: active = hit-call score of the fitted dose curve at least 0.9, where 1 is the maximum; inconclusive = response in the unintended direction; inactive = score below 0.9.

experiment: TOX21_p53_BLA_p3_viability: Viability Assessment in the Tox21 HCT-116 p53 Agonism Beta-lactamase Assay, Phase 3 (AID 2283593);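 also: cells exposed to compound for 16 h before reading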
Text: TOX21_p53_BLA_p3 is a cell-based, single-readout assay that uses HCT116, a human intestinal cell line, […] in a 1536-well plate.TOX21_p53_BLA_p3_viability is an assay readout measuring cellular ATP content and detected with CellTiter-Glo Luciferase-coupled ATP quantitation.TOX21_p53_BLA_p3_viability used a type of viability reporter where loss-of-signal activity can be used to understand changes in the cell viability. Furthermore, this assay endpoint can be referred to as a secondary readout, because this assay has produced multiple assay endpoints where this one serves a viability function. To generalize the intended target to other relatable targets, this assay endpoint is annotated to the cell cycle intended target family, where the subfamily is cytotoxicity.
Thawing Method: Place 14 mL of pre-warmed thaw medium into a 15 mL of conical tub. Remove the vial of cells to be thawed from liquid nitrogen and thaw rapidly by placing at 37C in a water bath with gentle agitation for 1-2 minutes. Decontaminate the vial by wiping with 70% ethanol before opening in a biological safety cabinet. Transfer the vial contents drop-wise into 14 mL of thaw medium in a sterile 15-mL conical tub. Centrifuge cells at 900 rpm for 4 minutes and resuspend in thaw medium. Transfer contents to the T75 tissue culture flask containing Thaw Medium and place flask in a humidified 37C/5% CO2 incubator. Switch to growth medium at first passage.Propagation Method: Aspirate medium, rinse once in DPBS, add 0.25% Trypsin/EDTA and swirl to coat the cell evenly. Add an equal volume of Growth Medium to inactivate Trypsin after 2-3 minutes incubation at 37C. Centrifuge cells at 900 rpm for 4 minutes and resuspend in growth medium. Cell should be passage or fed at least twice a week.Assay Protocol: Harvest cells from culture in growth medium and resuspend in assay medium. 2.2 Dispense 4000 cells/5 uL/well into 1536-well black/clear bottom plates using a Multidrop dispenser. After the cells were incubated at 37C for 5 hours, 23 nL of compounds dissolved in DMSO were transferred to the assay plate by a PinTool resulting in a 217-fold dilution. Incubate the plates for 16 hours at 37C, 5% CO2. Add 1 uL of 6X LiveBLAzer FRET B/G (CCF4-AM) Substrate Mixture to each well using a BioRAPTR dispenser and incubate the plates at room temperature for 2 hours. Measure fluorescence intensity at 460 and 530 nm emission and 405 nm excitation by an Envision detector. Data is expressed as the ratio of 460nm/530nm emissions. Add 4 uL of Cell-titer Glo to each well using BioRAPTR and incubate the plates at room temperature for […]. For cell viability readout that measures cytotoxicity, 4 ul/well of CellTiter-Glo reagent was added into the assay plates using a Flying Reagent Dispenser. After 30 min incubation at room temperature, the luminescence intensity in the plates was measured using a ViewLux plate reader.

Row | Compound | outcome | AC50
1 | Nc1ccc([N+](=O)[O-])cc1 | inactive | –
2 | Clc1ccc(C(c2ccc(Cl)cc2)C(Cl)(Cl)Cl)cc1 | inactive | 77.1 µM (active) and 30.7 µM (active)
3 | ClC1=C(Cl)[C@]2(Cl)[C@H]3[C@H]([C@@H]4C=C[C@H]3C4)[C@@]1(Cl)C2(Cl)Cl | inactive | 46 µM (active)
4 | Nc1ccc(Oc2ccc(N)cc2)cc1 | inactive | –
5 | CCC12COCN1COC2 | inactive | –
6 | N#CC(Br)(Br)C(N)=O | inactive | –
7 | CNC(=O)Oc1cccc2c1OC(C)(C)C2 | inactive | –
8 | CC(C)N(Cc1ccccc1)C(=O)C(C)(C)C | inactive | –
9 | CC(O)CCO (stereo not given) | inactive | –
10 | CCCCCCCCOC(=O)c1ccc(C(=O)OCCCCCCCC)c(C(=O)OCCCCCCCC)c1 | inactive | –
11 | c1ccc2c(c1)-c1cccc3cccc-2c13 | inactive | –
12 | O=Cc1ccco1 | inactive | –
13 | C=CCc1ccc2c(c1)OCO2 | inactive | –
14 | CS(=O)(=O)NC(=O)c1cc(Oc2ccc(C(F)(F)F)cc2Cl)ccc1[N+](=O)[O-] | inactive | –
15 | c1ccc(C2CO2)cc1 (stereo not given) | inactive | –
16 | [Cl-].[Cl-].[Hg+2] | inactive | 68.5 µM (active) and 26.1 µM (active)
17 | CC(C)(C)C(O)(CCc1ccc(Cl)cc1)Cn1cncn1 (stereo not given) | inactive | –
18 | Clc1ccc(C(c2ccc(Cl)cc2)C(Cl)Cl)cc1 | – | 79.1 µM (active) and 50.6 µM (active)
19 | Nc1ccc(Cl)cc1N | inactive | –

Row | Compound | outcome | AC50
20 | Cc1ccc(N)c(N)c1 | inactive | –
21 | Nc1ccc(N=Nc2ccccc2)cc1 | inactive | –
22 | CC(C)(C)OOC(C)(C)CCC(C)(C)OOC(C)(C)C | inactive | –
23 | ClCCOCCCl | inactive | –
24 | COP(=S)(OC)SCN1C(=O)c2ccccc2C1=O | inactive | –
25 | Oc1ccc2ccc3cccc4ccc1c2c34 | inactive | –
26 | CCCCCCCCCCCCCN1CC(C)OC(C)C1 (stereo not given) | inactive | –
27 | COc1cc(C=O)cc2c1[C@H](COC(N)=O)[C@]1(OC(C)=O)ON2C[C@H]2[C@@H]1N2C(C)=O | inactive | –
28 | OCCCBr | inactive | –
29 | CN(C)[C@@H]1C(=O)C(C(N)=O)=C(O)[C@@]2(O)C(=O)C3=C(O)c4c(O)cccc4[C@@](C)(O)[C@H]3C[C@@H]12 | inactive | –
30 | OCCCl | inactive | –
31 | C[N+](C)(C)CC1CO1 (stereo not given) | inactive | –
32 | Clc1ccc(Cl)c(Cl)c1 | inactive | –
33 | O=[N+]([O-])c1ccc(Oc2ccc(Cl)cc2Cl)cc1 | inactive | –
34 | CN(C)C(=O)Nc1ccc(Cl)cc1 | inactive | –
35 | COC(=O)Nc1nc2ccccc2[nH]1 | inactive | –
36 | CC(C)(O)c1cnn2c(-c3ccc(F)c(-c4c(F)cccc4C#N)c3)cnc2n1 | inactive | –
37 | CCC(C)c1ccc(O)cc1 (stereo not given) | inactive | –
